As a reminder, the inhibition is the change of the read-out against control, counted positive when it falls.

Screen size: about 360,000 compounds; about 2,700 (0.75%) were called active. Shown is part of a subset that was picked to be rich in actives. A number with no mark means an inactive call. Rule as the data show it: active = inhibition above about 4.5%; inactive = the rest.

Among the data in PubChem BioAssay AID651718 (The Scripps Research Institute Molecular Screening Center, 2012) are inhibition values, retold here.

This experiment deals with Methionine sulfoxide reductase A (Bos taurus). In words: inhibition of methionine sulfoxide reductase A – biochemical, absorbance, bovine, HTS, primary screen (AID 651718).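 Also: 0% = vehicle wells with enzyme and 100% = reference inhibitor wells.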 To be noted: purified bovine MsrA, absorbance read-out; at 15.5 µM; active compounds read high.
For the molecule `CCOC(=O)N1CCN(C(=O)CSc2nc(C)nc3c2c(=O)n(C)c(=O)n3C)CC1`, the inhibition is -1.46%.
On to `COc1cccc(NC(=O)N(C)C[C@@H]2OCc3cn(nn3)CCCC(=O)N([C@@H](C)CO)C[C@H]2C)c1`, for which the inhibition is 0.43%.
As for `CCC1S/C(=N/N=C/c2ccco2)NC1=O` (stereo not drawn), the figure is 4.55% (active); as for `Cn1nc(C(=O)OCC(=O)N(Cc2ccccc2)C(C)(C)C)c2ccccc2c1=O`, -1.57%; as for `Cc1oc2c(c1C(=O)N1CCOCC1)C(=O)c1ccccc1C2=O`, 14.1% (active).
As for `Cc1ccc(NNC(=O)c2cccs2)cc1Cl`, the figure is -0.8%; as for `CC(/C=N/NC(=O)c1ccncc1)=C\c1ccco1`, 4.8% (active); as for `CCN(CC)CCn1c(N)c(S(=O)(=O)c2ccccc2)c2nc3ccccc3nc21`, 0.85%.
As for `Cc1ccc(CC2(C)C(=O)Nc3ccc(OC(F)(F)F)cc32)cc1` (stereo not drawn), the figure is 9.02% (active).
Take `CCc1ccc(Oc2coc3cc(OC(=O)c4cc5ccccc5oc4=O)ccc3c2=O)cc1`: the inhibition is 1.04%.
As for `O=c1[nH][nH]c2c1[C@H](c1ccc(Cl)cc1)O[C@H](CCc1ccccc1)C2`, the figure is -0.84%; as for `Cc1cccc(CN2CCN(C3CN(Cc4cn(Cc5cc(C)cc(C)c5)nn4)S(=O)(=O)C3)CC2)c1` (stereo not drawn), -0.09%.
As for `CC(N=Cc1nc(-c2ccccc2)oc1O)c1ccccc1` (stereo not drawn), the figure is 5.77% (active); as for `CCN(CC)Cc1c(C(=O)OC)nnn1-c1nonc1N`, 0.6%.
As for `COc1cc(/C=N/Nc2nn3cnnc3c3ccccc23)cc(OC)c1OC`, the figure is 5.31% (active); as for `Cc1ccc(S(=O)(=O)NCCC(c2ccccc2)c2ccccc2)cc1C(=O)O`, 0%.
In the case of `NC(=O)c1ncn([C@@H]2O[C@H](C(=O)O)[C@@H](O)[C@H]2O)n1`, the inhibition is 0.08%.
As for `C=CCNC(=S)N/N=C/c1ccc(C)s1`, the inhibition was 4.91% (active).
As for `O=C(NC(Cc1c[nH]c2ccccc12)C(=O)N/N=C/c1ccc(Br)cc1)c1cccs1` (stereo not drawn), the figure is 1.85%; as for `O=C1CN(C(=O)COc2c(Cl)cccc2Cl)c2ccccc2N1`, -0.91%; as for `COc1ccc(/C=N/N(C)C2=NS(=O)(=O)c3ccccc32)cc1OC`, 1.42%.
As for `COc1ccc(/C=C2\N=C3CCCN3C2=O)cc1`, the figure is 4.73% (active); as for `O=C(Cn1nnc(-c2ccccc2)n1)N/N=C/c1ccc(-c2ccc(Cl)cc2)o1`, 1.47%; as for `C/C(=N\NC(=S)NC1CCCCC1)c1ccc(C)o1`, 2.23%.
As for `CC(C)=C1SC(N2CCN(c3ccc(C)c(Cl)c3)CC2)=NC1=O`, the figure is -1.4%; as for `COc1ccc(S(=O)(=O)N2CCOCC2)cc1NC(=O)CSc1nnc(NC2CC2)s1`, 1.12%.
On to `COc1ccc(/C=C(/NC(=O)c2ccccc2)C(=O)Nc2cccc(C(=O)O)c2)cc1`, for which the inhibition is 1.96%.
For the molecule `CCc1nnc(NC(=O)[C@@H](NC(=O)c2cccc(C)c2)C(C)C)s1`, the inhibition is 0.82%.
Regarding `C=CC[C@]12C[C@@]3(O[C@H](c4ccc(C(F)(F)F)cc4)N=C3C[C@H](c3ccc(OC)cc3)[C@H]1C)N(C1CCN(Cc3ccccc3)CC1)C2=O`, the inhibition is 0.32%.
As for `O=C(O)c1cccc(NC(=S)N/N=C/c2c[nH]c3ccccc23)c1`, the figure is 5.25% (active).
As for `COC(=O)[C@]12C[C@H](CC(=O)NCCCCc3ccccc3)C(=O)N(Cc3ccc4c(c3)OCO4)C1=C[C@H](C(C)(C)C)O[C@@H]2C`, the figure is 1.75%.
Regarding `NC(=O)c1ccc(-c2csnn2)cc1`, the inhibition is 1.41%.
As for `CCNC(=S)NNC(=O)c1ccc2ncccc2c1`, the figure is 0.98%.
Consider `Cn1c(=NC(=O)c2cnccn2)sc2ccccc21`, for which the inhibition was 6.75% (active).
`COc1ccc(/C=C2/CCCc3ccccc3C2=O)cc1`: the inhibition was 0.69%.
Take `Cc1cc2nc3c(=O)[nH]c(=O)nc-3n(C[C@H](O)[C@H](O)[C@H](O)CO)c2cc1C`: the inhibition was 2.57%.
As for `CC(=O)Nc1ccc(S(=O)(=O)Oc2ccc(/C=N/N=C3/NC(=O)C(CC(=O)O)S3)cc2)cc1` (stereo not drawn), the figure is 5.33% (active); as for `CC1(C)C/C(=N/Nc2ccc([N+](=O)[O-])cc2[N+](=O)[O-])C(C)(C)O1`, -0.53%; as for `COc1cc(C2C(C(=O)c3sc(C)nc3C)=C(O)C(=O)N2CCN(C)C)cc(OC)c1OC` (stereo not drawn), 18.4% (active).
For the molecule `CCOC(=O)c1cc(C)nc(S(C)(=O)=O)c1C#N`, the inhibition is 1.83%.
With `Cc1cccc(C)c1NC(=O)C(Cl)C(=O)c1ccccc1` (stereo not drawn), the inhibition was -0.19%.
For `CCCCN(C(=O)COc1ccc(NC(C)=O)cc1)C1CCS(=O)(=O)C1` (stereo not drawn), the inhibition was -0.22%.
On to `Nc1ncnc2c1ncn2[C@@H]1O[C@H](C(=O)N[C@@H](CCc2ccccc2)C(=O)N2CCCN(Cc3cccs3)CC2)[C@@H](O)[C@H]1O`, for which the inhibition was -0.82%.
As for `COC(=O)c1c(-c2ccc(OC)cc2)c2c(c3c4cc(OC)ccc4n(S(=O)(=O)c4ccc(F)cc4)c13)C(=O)N(C)C2`, the figure is 1.35%.
In the case of `CC(C)(C)c1ccc(S(=O)(=O)NCC2CCN(C(=O)C(=O)c3cc4ccccc4o3)CC2)cc1`, the inhibition is 1.27%.
Regarding `Cc1cc2c(C)nc(N/N=C/c3ccccc3)nc2o1`, the inhibition was 3.05%.
As for `C[C@H](CO)N1C[C@H](C)[C@@H](CN(C)C(=O)Nc2ccccc2F)OCc2cn(nn2)CCCC1=O`, the inhibition is -1.47%.
As for `COC(=O)Cc1nnn2c1[C@H](C)[C@H](c1ccccc1Br)OCC2`, the figure is 0.32%; as for `CC(=NNC(=O)c1ccc2nc[nH]c2c1)c1ccc(Br)cc1`, -0.04%; as for `Cc1ccc(Cl)cc1-c1ccc(/C=N/n2cnnc2)o1`, 4.94% (active).
Consider `O=C(NN=Cc1ccco1)C(=O)Nc1ccc(Cl)c([N+](=O)[O-])c1`, for which the inhibition was -0.74%.
For `Cn1nnnc1SCC(=O)Nc1sccc1C(N)=O`, the inhibition was 0.13%.
As for `CCCCCCCCN1C(=O)[C@@H](CC(=O)NCc2ccc(C)o2)C[C@@]2(C(=O)OC)C1=C[C@H](C(C)(C)C)O[C@@H]2C`, the figure is -0.4%; as for `COC(=O)c1c(-c2ccc(OC)cc2)c2c(c3c4ccccc4n(S(=O)(=O)c4ccc(C)cc4)c13)C(=O)N(C)C2`, 1.59%; as for `COC(=O)C1=C(C(=O)OC)C2C=C(C(C)C)C1C(=O)C2(C)O` (stereo not drawn), 0.16%.
As for `COc1ccccc1/C=C1\SC(=O)N(CCC(=O)N(C)C2CCS(=O)(=O)C2)C1=O` (stereo not drawn), the figure is 1.66%; as for `O=C(COc1cc(Cl)c(Cl)cc1Cl)NCCc1ccccn1`, -0.1%; as for `O=C(N[C@H](Cc1ccccc1)C(=O)N1CCCN(Cc2cccs2)CC1)[C@H]1O[C@@H](n2ccc(=O)[nH]c2=O)[C@H](O)[C@@H]1O`, 0.08%.
